# Results taken from publication PMC5540273 (PLoS ONE, 2017).
# Assays:
# Settings in all cases: concentration: 1 μM, replicates: in singlicate; n = 1
# SRPK1 = system: SRPK1
# SRPK2 = system: SRPK2
# SRPK3 = system: SRPK3
# STK16 = system: STK16
# STK33 = system: STK33
# STK35 = system: STK35
# STK36 = system: STK36
# STK39 = system: STK39
# SYK = system: SYK
# SgK110 = system: SgK110
# TAK1 = system: T1, TAK1
# T1 construct: gene MAP3K7
# TAOK1 = system: TAOK1
# TAOK2 = system: TAOK2
# TAOK3 = system: TAOK3
# TBK1 = system: TBK1
# TEC = system: TEC
# TESK1 = system: TESK1
# TGFBR1 = system: TGFBR1
# TGFBR2 = system: TGFBR2
# TIE1 = system: TIE1
# 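Further: KINOMEscan kinase panel screen.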
SMILES,%Inh (SRPK1) [%],%Inh (SRPK2) [%],%Inh (SRPK3) [%],%Inh (STK16) [%],%Inh (STK33) [%],%Inh (STK35) [%],%Inh (STK36) [%],%Inh (STK39) [%],%Inh (SYK) [%],%Inh (SgK110) [%],%Inh (TAK1) [%],%Inh (TAOK1) [%],%Inh (TAOK2) [%],%Inh (TAOK3) [%],%Inh (TBK1) [%],%Inh (TEC) [%],%Inh (TESK1) [%],%Inh (TGFBR1) [%],%Inh (TGFBR2) [%],%Inh (TIE1) [%]
Cc1nn2c(=O)cc(N3CCOCC3)nc2n1Cc1cccc(Cl)c1Cl [GSK2342769],19,0,0,0,0,0,0,10,8,0,0,0,0,0,11,0,10,0,44,12
Cl.c1ccc(Cn2cnc3cc(Nc4ncnc5ccccc45)ccc32)cc1 [GW272142],19,0,0,28,0,0,0,7,11,0,0,0,0,0,7,11,1,6,0,48
O=C(Nc1n[nH]c2cc(-c3ccccc3F)ccc12)C1CC1 [SB-733371],10,0,38,0,0,11,0,2,17,0,0,52,19,24,0,0,1,0,0,0
FC(F)(F)c1ccc(-c2ncn(CCCN3CCOCC3)c2-c2ccncc2)cc1 [SB-217780],0,6,6,9,0,0,10,19,0,0,24,0,0,0,3,3,12,2,0,15
Nc1ncnc2c1ncn2-c1cccc2ccccc12 [SKF-97184],0,32,12,9,0,0,6,25,0,31,3,0,9,0,30,0,0,40,11,0
Nc1ncnc2c1ncn2-c1cccc(F)c1 [SKF-97560],16,0,0,6,6,0,4,0,25,5,0,19,0,0,23,3,15,12,0,0
CN1C(=O)C(Nc2ccccc2)=C(c2ccccc2)C1=O [SB-300079],0,0,0,0,9,0,0,0,3,0,0,0,34,0,21,0,2,22,0,0
CCCC(=O)Nc1n[nH]c2ncc(-c3cccc4ccccc34)cc12 [SB-642057],16,0,0,24,0,4,0,6,0,0,0,0,1,1,27,15,40,14,49,0
COc1cccc(-n2cnc3c(N)ncnc32)c1 [SKF-97416],2,6,0,16,12,0,0,29,4,0,23,31,9,28,31,5,17,24,0,19
Nc1nccc2scc(-c3ccc4c(c3)CCN4C(=O)Cc3ccccc3)c12 [GSK2576924],28,0,0,4,0,0,0,11,16,0,1,2,17,10,2,16,0,7,0,55
